In assay [1] the target is Death-associated protein kinase 1 (Homo sapiens) (UniProt P53355). The following applies: at 10 µM.
The target of assay [2] is Death-associated protein kinase 2 (Homo sapiens) (UniProt Q9UIK4). As to conditions: at 1 µM.
The target is the same in assay [3]. The following applies: at 10 µM.
Assay [4] concerns the target T1, Serine/threonine-protein kinase DCLK2 (Homo sapiens) (UniProt Q8N568).
T1 sequence (whole entry): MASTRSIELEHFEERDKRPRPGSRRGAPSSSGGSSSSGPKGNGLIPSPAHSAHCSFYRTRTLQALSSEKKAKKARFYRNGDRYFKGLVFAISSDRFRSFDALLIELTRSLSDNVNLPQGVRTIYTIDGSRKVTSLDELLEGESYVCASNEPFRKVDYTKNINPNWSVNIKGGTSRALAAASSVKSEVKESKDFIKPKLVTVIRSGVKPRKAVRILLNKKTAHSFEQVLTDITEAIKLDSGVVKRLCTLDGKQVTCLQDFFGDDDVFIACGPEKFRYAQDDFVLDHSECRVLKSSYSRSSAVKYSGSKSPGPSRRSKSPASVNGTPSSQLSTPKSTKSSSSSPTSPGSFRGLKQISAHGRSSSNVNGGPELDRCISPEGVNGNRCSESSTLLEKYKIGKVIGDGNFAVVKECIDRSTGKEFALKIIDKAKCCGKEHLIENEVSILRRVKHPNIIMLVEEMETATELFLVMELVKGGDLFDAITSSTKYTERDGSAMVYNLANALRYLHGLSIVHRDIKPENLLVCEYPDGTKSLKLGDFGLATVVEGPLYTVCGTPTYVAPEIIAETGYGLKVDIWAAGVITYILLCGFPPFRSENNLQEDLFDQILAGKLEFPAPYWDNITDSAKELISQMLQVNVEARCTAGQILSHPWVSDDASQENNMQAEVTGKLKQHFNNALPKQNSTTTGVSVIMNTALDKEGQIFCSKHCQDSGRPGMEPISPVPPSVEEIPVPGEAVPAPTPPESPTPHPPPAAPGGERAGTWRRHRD
The following applies: at 1 µM.

Assay [5] concerns the target T1, Serine/threonine-protein kinase DCLK2 (Homo sapiens). The following applies: at 10 µM.
For assay [6], the target named is T2, Myotonin-protein kinase (Homo sapiens) (UniProt Q09013).
T2 sequence (whole entry): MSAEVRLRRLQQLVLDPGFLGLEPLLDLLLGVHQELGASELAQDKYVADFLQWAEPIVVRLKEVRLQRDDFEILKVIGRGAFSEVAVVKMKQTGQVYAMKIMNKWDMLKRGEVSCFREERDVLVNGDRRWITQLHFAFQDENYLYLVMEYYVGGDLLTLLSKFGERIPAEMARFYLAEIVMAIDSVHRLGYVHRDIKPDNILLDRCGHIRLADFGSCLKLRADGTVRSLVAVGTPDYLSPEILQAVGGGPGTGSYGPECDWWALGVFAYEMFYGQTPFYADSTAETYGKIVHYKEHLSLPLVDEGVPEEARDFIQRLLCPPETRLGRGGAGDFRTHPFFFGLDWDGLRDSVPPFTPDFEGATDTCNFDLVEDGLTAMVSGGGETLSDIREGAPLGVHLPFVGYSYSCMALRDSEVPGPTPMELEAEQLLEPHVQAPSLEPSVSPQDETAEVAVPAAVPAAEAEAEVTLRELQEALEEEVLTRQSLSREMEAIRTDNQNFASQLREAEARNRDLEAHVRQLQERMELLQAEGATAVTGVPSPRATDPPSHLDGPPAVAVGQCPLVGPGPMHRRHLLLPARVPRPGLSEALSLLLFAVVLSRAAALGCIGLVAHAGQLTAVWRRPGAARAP
As to conditions: at 10 µM.

Assay [7] addresses T3, Serine/threonine-protein kinase 17A (Homo sapiens) (UniProt Q9UEE5).
T3 sequence (whole entry): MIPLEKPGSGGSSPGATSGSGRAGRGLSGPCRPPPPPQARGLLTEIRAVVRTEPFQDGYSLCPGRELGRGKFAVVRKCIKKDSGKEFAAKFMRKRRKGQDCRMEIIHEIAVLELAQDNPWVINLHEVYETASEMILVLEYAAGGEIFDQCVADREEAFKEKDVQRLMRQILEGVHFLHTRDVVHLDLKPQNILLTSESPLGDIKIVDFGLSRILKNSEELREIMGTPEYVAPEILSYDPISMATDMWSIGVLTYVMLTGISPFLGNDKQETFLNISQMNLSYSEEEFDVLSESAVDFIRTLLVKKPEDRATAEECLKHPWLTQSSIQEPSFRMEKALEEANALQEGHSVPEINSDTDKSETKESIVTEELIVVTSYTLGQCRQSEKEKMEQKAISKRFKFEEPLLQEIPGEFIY
The following applies: at 1 µM.

Assay [8] has as its target T3, Serine/threonine-protein kinase 17A (Homo sapiens). As to conditions: at 10 µM.
The target of assay [9] is T4, Dual specificity tyrosine-phosphorylation-regulated kinase 2 (Homo sapiens) (UniProt Q92630).
T4 sequence (whole entry): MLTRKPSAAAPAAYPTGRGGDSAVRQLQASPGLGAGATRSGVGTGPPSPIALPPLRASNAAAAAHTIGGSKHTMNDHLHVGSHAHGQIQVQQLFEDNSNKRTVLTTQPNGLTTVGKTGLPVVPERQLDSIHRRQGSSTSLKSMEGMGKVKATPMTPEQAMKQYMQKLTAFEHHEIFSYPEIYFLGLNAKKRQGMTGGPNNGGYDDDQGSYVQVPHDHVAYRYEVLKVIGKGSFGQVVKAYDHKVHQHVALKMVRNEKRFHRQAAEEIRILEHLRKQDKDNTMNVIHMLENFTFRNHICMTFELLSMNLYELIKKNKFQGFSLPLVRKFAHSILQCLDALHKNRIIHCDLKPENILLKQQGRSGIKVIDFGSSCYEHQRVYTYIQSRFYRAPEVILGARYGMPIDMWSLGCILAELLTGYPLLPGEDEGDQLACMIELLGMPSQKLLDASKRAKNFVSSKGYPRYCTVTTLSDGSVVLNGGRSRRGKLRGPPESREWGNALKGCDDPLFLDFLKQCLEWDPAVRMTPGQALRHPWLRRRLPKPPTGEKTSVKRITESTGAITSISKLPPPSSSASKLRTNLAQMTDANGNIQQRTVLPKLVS
As to conditions: at 1 µM.

Assay [10] has as its target T4, Dual specificity tyrosine-phosphorylation-regulated kinase 2 (Homo sapiens). The following applies: at 10 µM.
The target of assay [11] is T5, Ephrin type-A receptor 1 (Homo sapiens) (UniProt P21709).
T5 sequence (whole entry): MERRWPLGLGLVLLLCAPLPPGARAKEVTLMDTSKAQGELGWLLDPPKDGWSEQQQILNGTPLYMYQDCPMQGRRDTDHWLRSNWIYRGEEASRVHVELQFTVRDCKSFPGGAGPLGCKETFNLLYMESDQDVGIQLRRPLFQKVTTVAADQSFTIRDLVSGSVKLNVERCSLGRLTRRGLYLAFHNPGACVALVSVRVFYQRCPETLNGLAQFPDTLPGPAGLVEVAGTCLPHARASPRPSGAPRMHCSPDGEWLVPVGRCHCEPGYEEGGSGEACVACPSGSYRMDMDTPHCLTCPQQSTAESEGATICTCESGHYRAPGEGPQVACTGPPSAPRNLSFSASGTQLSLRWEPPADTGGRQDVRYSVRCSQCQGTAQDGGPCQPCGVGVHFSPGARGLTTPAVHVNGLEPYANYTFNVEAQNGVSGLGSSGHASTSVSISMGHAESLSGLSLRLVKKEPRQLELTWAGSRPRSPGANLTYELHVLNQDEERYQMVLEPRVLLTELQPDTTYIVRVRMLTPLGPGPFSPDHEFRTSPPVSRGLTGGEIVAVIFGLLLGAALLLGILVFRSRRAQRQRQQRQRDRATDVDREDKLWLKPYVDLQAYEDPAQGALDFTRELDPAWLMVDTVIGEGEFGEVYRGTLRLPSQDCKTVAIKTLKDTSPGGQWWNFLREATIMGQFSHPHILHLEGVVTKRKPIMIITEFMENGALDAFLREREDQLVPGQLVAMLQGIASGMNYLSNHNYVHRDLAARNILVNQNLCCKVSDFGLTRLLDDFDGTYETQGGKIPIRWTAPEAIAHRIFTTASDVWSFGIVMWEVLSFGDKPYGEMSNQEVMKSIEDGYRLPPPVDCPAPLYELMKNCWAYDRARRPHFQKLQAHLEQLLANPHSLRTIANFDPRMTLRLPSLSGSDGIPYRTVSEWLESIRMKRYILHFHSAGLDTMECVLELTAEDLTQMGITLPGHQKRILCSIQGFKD
As to conditions: at 1 µM.

Assay [12] deals with T5, Ephrin type-A receptor 1 (Homo sapiens). As to conditions: at 10 µM.
Assay [13] deals with Ephrin type-A receptor 2 (Homo sapiens) (UniProt P29317). The following applies: at 1 µM.
Ephrin type-A receptor 2 (Homo sapiens), sequence (P29317 whole entry): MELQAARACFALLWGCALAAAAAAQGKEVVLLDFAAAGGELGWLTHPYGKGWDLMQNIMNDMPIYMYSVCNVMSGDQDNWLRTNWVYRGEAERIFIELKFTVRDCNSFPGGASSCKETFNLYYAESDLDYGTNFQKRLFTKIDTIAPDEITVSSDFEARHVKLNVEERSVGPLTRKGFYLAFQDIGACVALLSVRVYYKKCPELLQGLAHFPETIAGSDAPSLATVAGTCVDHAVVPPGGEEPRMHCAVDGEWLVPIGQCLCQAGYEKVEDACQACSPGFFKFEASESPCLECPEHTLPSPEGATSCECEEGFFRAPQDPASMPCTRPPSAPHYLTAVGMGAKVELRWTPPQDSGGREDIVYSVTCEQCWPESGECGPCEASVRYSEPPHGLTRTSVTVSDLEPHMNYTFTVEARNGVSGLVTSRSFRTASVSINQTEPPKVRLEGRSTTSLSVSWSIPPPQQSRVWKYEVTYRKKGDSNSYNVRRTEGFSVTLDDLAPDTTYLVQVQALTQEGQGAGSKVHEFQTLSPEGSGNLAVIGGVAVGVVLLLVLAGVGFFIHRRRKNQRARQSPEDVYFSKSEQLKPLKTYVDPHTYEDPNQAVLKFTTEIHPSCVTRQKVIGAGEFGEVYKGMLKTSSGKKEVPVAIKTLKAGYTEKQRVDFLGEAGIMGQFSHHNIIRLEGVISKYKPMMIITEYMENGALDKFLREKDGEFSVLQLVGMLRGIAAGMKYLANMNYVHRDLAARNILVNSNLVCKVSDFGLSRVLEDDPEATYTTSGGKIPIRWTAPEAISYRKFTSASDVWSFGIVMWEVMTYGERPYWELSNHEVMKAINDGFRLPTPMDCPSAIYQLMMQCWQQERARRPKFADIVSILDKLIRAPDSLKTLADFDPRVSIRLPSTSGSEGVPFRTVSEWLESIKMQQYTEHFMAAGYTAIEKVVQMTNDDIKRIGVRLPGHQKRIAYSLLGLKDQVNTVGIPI
Assay [14] shares this target. The following applies: at 10 µM.
Assay [15] deals with T6, Ephrin type-A receptor 3 (Homo sapiens) (UniProt P29320).
T6 sequence (whole entry): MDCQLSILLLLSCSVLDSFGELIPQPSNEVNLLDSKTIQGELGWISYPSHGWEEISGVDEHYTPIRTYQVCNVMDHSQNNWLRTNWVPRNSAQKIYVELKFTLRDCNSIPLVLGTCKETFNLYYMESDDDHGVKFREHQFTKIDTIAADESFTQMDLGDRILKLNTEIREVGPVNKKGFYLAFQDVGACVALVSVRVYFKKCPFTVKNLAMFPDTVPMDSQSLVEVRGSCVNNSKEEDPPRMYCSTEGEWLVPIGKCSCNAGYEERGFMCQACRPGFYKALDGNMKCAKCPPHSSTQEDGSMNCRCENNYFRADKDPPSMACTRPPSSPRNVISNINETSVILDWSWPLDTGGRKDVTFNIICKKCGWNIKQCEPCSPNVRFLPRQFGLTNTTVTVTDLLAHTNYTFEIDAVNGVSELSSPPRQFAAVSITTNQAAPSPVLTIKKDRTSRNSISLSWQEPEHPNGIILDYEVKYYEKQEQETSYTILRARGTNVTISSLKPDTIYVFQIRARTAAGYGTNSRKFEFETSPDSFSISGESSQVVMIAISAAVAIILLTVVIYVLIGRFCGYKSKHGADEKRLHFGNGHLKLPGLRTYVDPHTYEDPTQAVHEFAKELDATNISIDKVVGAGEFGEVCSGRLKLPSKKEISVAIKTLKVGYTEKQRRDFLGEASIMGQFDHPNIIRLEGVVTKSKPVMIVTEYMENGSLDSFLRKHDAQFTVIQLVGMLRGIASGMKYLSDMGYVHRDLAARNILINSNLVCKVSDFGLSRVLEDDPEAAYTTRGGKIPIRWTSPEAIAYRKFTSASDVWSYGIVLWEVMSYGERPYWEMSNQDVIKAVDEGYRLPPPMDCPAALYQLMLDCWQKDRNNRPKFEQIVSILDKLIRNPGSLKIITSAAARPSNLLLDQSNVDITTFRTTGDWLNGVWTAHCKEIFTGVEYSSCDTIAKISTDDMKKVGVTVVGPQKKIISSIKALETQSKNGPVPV
The following applies: at 1 µM.

Assay [16] deals with T7, Discoidin domain-containing receptor 2 (Homo sapiens) (UniProt Q16832).
T7 sequence (whole entry): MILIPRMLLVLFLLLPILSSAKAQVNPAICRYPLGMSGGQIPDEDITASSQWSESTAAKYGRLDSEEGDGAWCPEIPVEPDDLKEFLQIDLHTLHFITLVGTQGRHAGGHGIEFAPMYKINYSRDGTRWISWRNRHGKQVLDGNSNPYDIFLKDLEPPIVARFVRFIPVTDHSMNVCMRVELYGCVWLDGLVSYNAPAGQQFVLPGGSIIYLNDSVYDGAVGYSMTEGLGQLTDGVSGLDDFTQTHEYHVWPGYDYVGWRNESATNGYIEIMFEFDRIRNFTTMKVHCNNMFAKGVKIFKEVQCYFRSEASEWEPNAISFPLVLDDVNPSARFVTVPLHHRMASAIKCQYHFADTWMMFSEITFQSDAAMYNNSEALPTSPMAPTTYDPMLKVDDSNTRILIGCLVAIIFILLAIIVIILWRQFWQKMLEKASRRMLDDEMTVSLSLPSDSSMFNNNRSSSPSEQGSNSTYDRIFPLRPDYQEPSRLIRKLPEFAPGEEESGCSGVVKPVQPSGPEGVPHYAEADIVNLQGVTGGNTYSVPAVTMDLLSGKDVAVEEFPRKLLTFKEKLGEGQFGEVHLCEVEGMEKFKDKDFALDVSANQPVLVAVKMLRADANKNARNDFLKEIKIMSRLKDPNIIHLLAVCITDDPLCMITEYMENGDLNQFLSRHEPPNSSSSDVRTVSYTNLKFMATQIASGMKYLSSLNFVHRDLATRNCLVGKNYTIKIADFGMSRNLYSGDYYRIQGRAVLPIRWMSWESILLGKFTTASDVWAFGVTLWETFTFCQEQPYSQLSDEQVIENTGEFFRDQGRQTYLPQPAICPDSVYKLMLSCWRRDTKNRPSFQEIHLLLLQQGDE
As to conditions: at 10 µM.

In assay [17] the target is T2, Myotonin-protein kinase (Homo sapiens). As to conditions: at 1 µM.
Assay [18] has as its target Epidermal growth factor receptor (Homo sapiens) (UniProt P00533). The following applies: at 1 µM.
Assay [19] shares this target. As to conditions: at 10 µM.

The text below walks through data of ChEMBL document CHEMBL2218924, “A broad activity screen in support of a chemogenomic map for kinase signalling research and drug discovery” (Biochem J, 2013).

In general, residual activity refers to the signal under treatment as a percentage of the control signal.

Death-associated protein kinase 1 (Homo sapiens), sequence (P53355 whole entry, looked up): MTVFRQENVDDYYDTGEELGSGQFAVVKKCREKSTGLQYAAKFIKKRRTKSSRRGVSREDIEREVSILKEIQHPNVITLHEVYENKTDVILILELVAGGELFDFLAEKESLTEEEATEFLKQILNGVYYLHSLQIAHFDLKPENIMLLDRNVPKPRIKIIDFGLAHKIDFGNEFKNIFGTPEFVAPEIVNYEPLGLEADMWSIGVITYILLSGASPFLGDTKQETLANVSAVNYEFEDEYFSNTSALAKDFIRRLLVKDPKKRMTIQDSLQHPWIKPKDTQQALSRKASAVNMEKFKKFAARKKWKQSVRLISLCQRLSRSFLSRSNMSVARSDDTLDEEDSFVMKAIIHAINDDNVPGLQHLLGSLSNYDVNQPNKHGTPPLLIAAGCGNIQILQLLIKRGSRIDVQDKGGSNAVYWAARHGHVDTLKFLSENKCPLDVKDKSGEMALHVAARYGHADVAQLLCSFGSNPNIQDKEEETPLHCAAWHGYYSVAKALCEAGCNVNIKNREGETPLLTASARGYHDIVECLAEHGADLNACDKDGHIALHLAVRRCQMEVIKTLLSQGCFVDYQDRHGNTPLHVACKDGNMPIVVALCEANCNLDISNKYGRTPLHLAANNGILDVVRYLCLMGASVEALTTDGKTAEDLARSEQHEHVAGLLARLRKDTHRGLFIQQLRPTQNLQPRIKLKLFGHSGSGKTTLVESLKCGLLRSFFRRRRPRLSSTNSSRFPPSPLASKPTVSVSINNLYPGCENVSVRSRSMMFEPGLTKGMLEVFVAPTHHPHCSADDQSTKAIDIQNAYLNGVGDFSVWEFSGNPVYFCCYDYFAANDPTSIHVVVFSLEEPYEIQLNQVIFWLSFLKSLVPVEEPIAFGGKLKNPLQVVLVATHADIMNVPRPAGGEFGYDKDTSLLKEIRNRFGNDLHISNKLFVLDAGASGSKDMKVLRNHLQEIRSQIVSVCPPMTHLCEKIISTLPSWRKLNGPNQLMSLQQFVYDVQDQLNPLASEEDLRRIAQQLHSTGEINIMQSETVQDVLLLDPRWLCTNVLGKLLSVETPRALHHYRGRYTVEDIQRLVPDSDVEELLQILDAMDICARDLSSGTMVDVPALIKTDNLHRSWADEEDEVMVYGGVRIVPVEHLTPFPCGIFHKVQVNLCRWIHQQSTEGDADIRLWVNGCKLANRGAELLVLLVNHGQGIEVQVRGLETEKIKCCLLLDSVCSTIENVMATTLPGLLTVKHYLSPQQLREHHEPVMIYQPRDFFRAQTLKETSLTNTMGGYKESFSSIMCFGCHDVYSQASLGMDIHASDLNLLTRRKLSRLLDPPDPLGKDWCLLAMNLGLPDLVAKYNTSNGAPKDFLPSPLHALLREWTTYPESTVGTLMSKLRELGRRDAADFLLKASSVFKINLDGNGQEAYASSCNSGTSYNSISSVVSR
Death-associated protein kinase 2 (Homo sapiens), sequence (Q9UIK4 whole entry, looked up): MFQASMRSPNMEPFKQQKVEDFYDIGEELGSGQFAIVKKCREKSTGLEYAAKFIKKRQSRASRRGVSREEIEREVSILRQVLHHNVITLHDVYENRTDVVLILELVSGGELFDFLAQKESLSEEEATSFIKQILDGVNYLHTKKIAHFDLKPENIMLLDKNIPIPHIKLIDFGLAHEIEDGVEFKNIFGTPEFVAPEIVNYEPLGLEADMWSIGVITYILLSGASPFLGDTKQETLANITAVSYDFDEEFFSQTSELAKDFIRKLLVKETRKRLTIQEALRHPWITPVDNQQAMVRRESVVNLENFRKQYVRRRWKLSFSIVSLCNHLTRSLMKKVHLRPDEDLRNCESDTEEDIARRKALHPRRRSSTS
Epidermal growth factor receptor (Homo sapiens), sequence (P00533 whole entry): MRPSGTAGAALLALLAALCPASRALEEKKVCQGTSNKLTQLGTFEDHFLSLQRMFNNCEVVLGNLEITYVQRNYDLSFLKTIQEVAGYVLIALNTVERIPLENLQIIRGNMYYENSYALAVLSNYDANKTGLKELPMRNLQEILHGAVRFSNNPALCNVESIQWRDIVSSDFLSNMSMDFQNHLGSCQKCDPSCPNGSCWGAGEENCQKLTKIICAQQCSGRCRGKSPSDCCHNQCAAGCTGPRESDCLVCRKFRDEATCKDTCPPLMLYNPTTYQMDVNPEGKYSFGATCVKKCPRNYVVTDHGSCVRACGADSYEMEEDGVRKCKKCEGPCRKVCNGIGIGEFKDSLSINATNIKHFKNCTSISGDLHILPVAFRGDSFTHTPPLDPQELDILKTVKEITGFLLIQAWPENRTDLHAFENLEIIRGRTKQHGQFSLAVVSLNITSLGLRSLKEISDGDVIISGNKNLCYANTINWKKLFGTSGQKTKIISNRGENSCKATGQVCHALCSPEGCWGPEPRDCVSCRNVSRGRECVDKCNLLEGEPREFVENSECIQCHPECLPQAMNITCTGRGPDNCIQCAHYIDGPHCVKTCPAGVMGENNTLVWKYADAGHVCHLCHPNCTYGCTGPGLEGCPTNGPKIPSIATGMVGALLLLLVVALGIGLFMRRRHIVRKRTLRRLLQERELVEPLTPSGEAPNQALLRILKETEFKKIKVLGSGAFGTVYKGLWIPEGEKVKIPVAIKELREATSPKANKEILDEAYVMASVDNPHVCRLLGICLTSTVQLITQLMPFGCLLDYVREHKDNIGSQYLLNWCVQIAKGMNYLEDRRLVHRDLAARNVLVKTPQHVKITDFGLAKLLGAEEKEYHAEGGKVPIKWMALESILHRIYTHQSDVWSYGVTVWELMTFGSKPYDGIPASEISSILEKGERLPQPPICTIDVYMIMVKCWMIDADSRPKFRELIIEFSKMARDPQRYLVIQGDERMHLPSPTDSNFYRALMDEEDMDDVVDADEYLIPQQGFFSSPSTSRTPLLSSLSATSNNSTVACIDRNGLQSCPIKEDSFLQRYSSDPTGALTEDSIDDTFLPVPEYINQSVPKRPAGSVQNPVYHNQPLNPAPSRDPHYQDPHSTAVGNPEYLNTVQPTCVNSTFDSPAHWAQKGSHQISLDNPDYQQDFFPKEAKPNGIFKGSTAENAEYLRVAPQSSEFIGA

On to `O=C1Nc2ccc(Cl)cc2/C1=C/c1cc(Cl)c(O)c(Cl)c1`, for which the residual activity in assay [1] was 46%; in assay [2] it was 69%; in [3] it was 28%; in [4] it was 61%; in [5], 73%; in [6], 138%. In addition, the residual activity worked out at 71% in assay [7]; 17% in assay [8]; 83% in assay [9]; 70% in assay [10]; 84% in [11]; 87% in assay [12]. For the same molecule, the residual activity was 99% in assay [13], 76% in [14] and 91% in assay [15].

As for `COc1cc2ncnc(Nc3cccc(Cl)c3)c2cc1OC`, the residual activity in [1] was 100%; in assay [4], 122%; in assay [5], 85%; in [16] it was 74%; in [17] it was 103%; in assay [6], 113%. Also, the residual activity in assay [7] was 103%; in [8], 48%; in assay [18], -5%; in assay [19], -3%; in assay [11], 42%; in assay [12], 7%. For the same molecule, the residual activity was 89% in assay [13] and 37% in assay [14].
